Consider 27 compounds from PubChem BioAssay (Tox21).

Results filed as inconclusive are left out. Calls of active or inactive are those of the source. The call rests on the fitted dose curve; in most records, active means well fitted curve in the direction sought with a large enough effect in the repeat runs; inconclusive means weak or mixed curves; inactive means no such curve, though single readings can be large; an effect the other way counts as inactive or inconclusive.

The nature of test [1]: A CellTox Green Cytotoxicity Assay to monitor cytotoxicity in HEK293 cells - 32 hour (AID 1224881). Further: nearly all actives have a fitted effect of over 40% in size. Further: potency means the concentration at half of the fitted maximal effect. The gist of the method:
(§1)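 HEK293 cells premixed with CellTox Green dye were seeded at 600 cells/well and left 5 h at 37 C/5% CO2 before pin transfer of 23 nL compound in DMSO. Fluorescence from dye bound to dead-cell DNA was read during 40 h treatment.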

Test [2] is described as follows: A CellTox Green Cytotoxicity Assay to monitor cytotoxicity in HepG2 cells - 0 hour (AID 1224882). Further: nearly all actives have a fitted effect of over 35% in size. The gist of the method:
(§2)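 HepG2 cells were seeded together with the CellTox Green dye at 600 cells/well, left 5 h at 37 C/5% CO2, then given compounds in DMSO. Fluorescence from dye bound to dead-cell DNA was read repeatedly over 40 h of treatment at 37 C.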

Test [3] in a line: A CellTox Green Cytotoxicity Assay to monitor cytotoxicity in HepG2 cells - 32 hour (AID 1224883). Further: nearly all actives have a fitted effect of over 50% in size. In outline: as §2
A short description of test [4]: A CellTox Green Cytotoxicity Assay to monitor cytotoxicity in HEK293 cells - 8 hour (AID 1224884). Further: nearly all actives have a fitted effect of over 35% in size. In outline: as §1
Test [5] can be described thus: qHTS RealTime-Glo MT Cell Viability Assay in HEK293 cells - 24 hour (AID 1224886). Further: nearly all actives have a fitted effect of over 50% in size. Further: potency means the concentration at half of the fitted maximal effect. The gist of the method:
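Viability tracked continuously by luminescence as live cells reduce a prosubstrate for NanoLuc; HEK293 cells preincubated 5 h, compound-treated at 37 C, and read at 0, 8, 16, 24, 32 and 40 h.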
(In general: Quantitative high-throughput screening tests each substance at several concentrations.)

Test [6] in a line: qHTS RealTime-Glo MT Cell Viability Assay in HEK293 cells - 8 hour (AID 1224887). Further: nearly all actives have a fitted effect of over 50% in size. Further: potency means the concentration at half of the fitted maximal effect. The gist of the method:
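HEK293 cells mixed with RealTime-Glo reagents (NanoLuc plus cell-permeant prosubstrate) at 600 cells/well, preincubated 5 h at 37 C/5% CO2, then given 23 nL compound in DMSO. Nonlytic luminescence from viable cells was read at 0, 8, 16, 24, 32 and 40 h.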

The nature of test [7]: A CellTox Green Cytotoxicity Assay to monitor cytotoxicity in HEK293 cells - 16 hour (AID 1224888). Further: nearly all actives have a fitted effect of over 35% in size. The gist of the method: as §1
Test [8] in a line: qHTS RealTime-Glo MT Cell Viability Assay in HepG2 cells - 0 hour (AID 1224889). Further: nearly all actives have a fitted effect of over 50% in size. The gist of the method:
(§3)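 Viability was tracked continuously by NanoLuc luminescence from prosubstrate reduced by living HepG2 cells, at successive time points over 40 h of compound exposure. Cells with reagent were preincubated 5 h at 37 °C before compound addition.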

Test [9] in a line: A CellTox Green Cytotoxicity Assay to monitor cytotoxicity in HepG2 cells - 8 hour (AID 1224890). Further: nearly all actives have a fitted effect of over 45% in size. In outline: as §2
Test [10] is described as follows: qHTS RealTime-Glo MT Cell Viability Assay in HepG2 cells - 16 hour (AID 1224885). Further: nearly all actives have a fitted effect of over 50% in size. The gist of the method:
as §3

For `Cc1nc(N(C)C)nc(OC(=O)N(C)C)c1C`, the Potency result in test [1], in [2], in [3], in [4], in [5] and in test [6] was “inactive” each time. Further, the Potency result in test [7] and in test [9] was “inactive” throughout. The outcome in [8] was inactive.
For `CCOP(=O)(O)C(N)=O`, the Potency entry in test [1], in test [2], in [3], in test [4], in test [5] and in test [6] was “inactive” each time. The Potency result in test [7] and in [9] was “inactive” in each case. For the same compound, in test [8], the result was inactive.
For `O=C=NC1CCCCC1`, the Potency entry in test [1], in test [2], in [3], in test [4], in [10] and in [6] was “inactive” in each case. Also, the Potency entry in test [7] and in [9] was “inactive” throughout. The outcome in test [8] was inactive.
On to `CON(C)C(=O)Nc1ccc(Cl)cc1`, for which the Potency entry in [1], in test [2], in [3], in [4], in [10] and in test [6] was “inactive” in each case. Further, the Potency result in test [7] and in test [9] was “inactive” throughout.
In the case of `Cc1nc2ccccc2c(=O)n1-c1ccccc1Cl`, the Potency entry in test [1], in test [2], in [3], in [4], in test [7] and in [9] was “inactive” each time. The Potency is 21.4 µM (active) in [5] and 24 µM (active) in [6].
`CCC(C)(C)O`: the Potency entry in [1], in [2], in test [3], in test [4], in [5] and in test [6] was “inactive” each time. Moreover, the Potency entry in test [7] and in [9] was “inactive” throughout. In test [8], the outcome was inactive.
As for `CN1C[C@H](C(=O)N[C@]2(C)O[C@@]3(O)[C@@H]4CCCN4C(=O)[C@H](Cc4ccccc4)N3C2=O)C=C2c3cccc4[nH]cc(c34)C[C@H]21`, the Potency result in test [1], in test [2], in test [3], in test [4], in test [5] and in test [6] was “inactive” in each case. Besides, the Potency result in [7] and in test [9] was “inactive” in each case.
Consider `CN1C(=O)CN=C(c2ccccc2)c2cc([N+](=O)[O-])ccc21`, for which the Potency result in test [1], in test [3], in [4], in test [10], in [5] and in test [6] was “inactive” in each case. The Potency result in [7] and in test [9] was “inactive” each time. Further, the outcome in test [8] was inactive.
As to `Clc1ccc2ccccc2c1`, in [1], the Potency was 50.5 µM (active). Besides, the Potency result in test [2], in test [3], in test [10] and in test [9] was “inactive” each time. The compound was called inactive in test [8].
As for `CCOP(=S)(OCC)SCSc1cc(Cl)ccc1Cl`, the Potency result in [1], in [2], in test [4], in [5], in test [6] and in test [7] was “inactive” in each case. Besides, in [9], the Potency entry was “inactive”. For the same compound, the outcome in test [8] was inactive.
For the compound `CCCCC1C(=O)NC(=O)N(C2CCCCC2)C1=O` (centres undefined), the Potency entry in [1], in [3], in test [4], in test [10], in test [5] and in test [6] was “inactive” each time. For the same compound, the Potency result in test [7] and in test [9] was “inactive” throughout. The compound was classed as inactive in [8].
As for `C[N+]1(CCF)[C@@H]2CC[C@H]1CC(OC(=O)C(O)(c1ccccc1)c1ccccc1)C2` (some centres undefined), the Potency result in test [1], in test [2], in [4], in test [10], in [5] and in test [6] was “inactive” each time. Further, the Potency entry in test [7] and in test [9] was “inactive” throughout.
`O=C(O)C(Cl)(Cl)Br`: the Potency result in [1], in [2], in test [4], in [10], in [5] and in test [6] was “inactive” in each case. In addition, in [9], the Potency result is “inactive”. For the same compound, the result in test [8] was inactive.
Consider `CCOC(=O)c1cncn1C(C)c1ccccc1` (centres undefined), for which the Potency result in test [1], in [2], in [4], in test [10], in test [5] and in test [6] was “inactive” each time. For the same compound, the Potency entry in [7] and in test [9] was “inactive” each time. Further, the result in test [8] was inactive.
With `O=S(=O)(Cl)Cl`, the Potency entry in test [1], in test [2], in test [4], in test [10], in test [5] and in [6] was “inactive” in each case. Besides, the Potency result in test [7] and in [9] was “inactive” in each case.
As to `COP(=O)(OC)OC(Br)C(Cl)(Cl)Br` (centres undefined), the Potency entry in test [1], in [2], in [4], in [6], in [7] and in test [9] was “inactive” each time. The compound was classed as inactive in test [8].
Take `COc1ccc(C(O)(c2cncnc2)C2CC2)cc1` (centres undefined): the Potency result in test [1], in test [2], in [4], in [5], in test [6] and in [7] was “inactive” in each case. Besides, the Potency result in [9] was “inactive”. The compound was classed as inactive in [8].
For the compound `Cc1cccc(C)c1NC1=NCCCS1`, the Potency entry in test [1], in [3], in test [4], in test [10], in test [5] and in test [6] was “inactive” in each case. Moreover, the Potency result in test [7] and in test [9] was “inactive” in each case. The result in test [8] was inactive.
On to `CCCC[N+](CCCC)(CCCC)CCCC`, for which the Potency entry in test [1], in [2], in [4], in [10], in test [6] and in test [7] was “inactive” in each case. The Potency result in [9] was “inactive”. Moreover, the compound was classed as inactive in test [8].
Regarding `CC(C)(c1ccccc1)c1cc(-n2nc3ccccc3n2)c(O)c(C(C)(C)c2ccccc2)c1`, the Potency result in test [1], in [2], in test [4], in test [10], in test [5] and in [6] was “inactive” in each case. The Potency result in test [7] and in test [9] was “inactive” each time. For the same compound, the outcome in [8] was inactive.
In the case of `FC(Cl)(Cl)C(F)(Cl)Cl`, the Potency result in [1], in [2], in [4], in test [10], in test [5] and in [6] was “inactive” throughout. In addition, the Potency result in test [7] and in test [9] was “inactive” each time.
With `O=C(Cc1ccccc1)c1ccccc1`, the Potency result in test [1], in test [2], in test [3], in test [10], in test [5] and in test [6] was “inactive” each time. In addition, in test [7], the Potency entry was “inactive”.
With `CCSCc1ccccc1OC(=O)NC`, the Potency result in test [1], in test [3], in test [4], in test [10], in test [5] and in test [6] was “inactive” in each case. Moreover, the Potency entry in test [7] and in [9] was “inactive” throughout. For the same compound, in test [8], the compound was classed as inactive.
For `NP(N)(=O)NC(=O)c1ccc(F)cc1`, the Potency entry in [1], in test [2], in test [4], in test [10], in [5] and in test [6] was “inactive” in each case. Also, the Potency entry in test [7] and in test [9] was “inactive” each time. The compound was classed as inactive in test [8].
`Cc1ccc2c(C)cccc2c1`: the Potency entry in test [1], in [2], in [4], in test [10], in test [5] and in [6] was “inactive” throughout. The Potency result in test [7] and in test [9] was “inactive” throughout.
On to `CCOC(=O)C1OC1(C)c1ccccc1` (centres undefined), for which the Potency entry in test [1], in test [2], in test [4], in test [10], in [5] and in [6] was “inactive” in each case. Further, the Potency entry in test [7] and in test [9] was “inactive” in each case. Also, the result in [8] was inactive.
Take `CCCCCCCCCCCCCCCl`: the Potency result in [1], in test [2], in test [4], in test [5], in [6] and in test [7] was “inactive” throughout. Besides, the Potency result in [9] was “inactive”. The compound was classed as inactive in test [8].
